One may read the AC50 as the concentration giving half of the maximal activity seen.

The structures appear in SMILES notation. Values joined by “and” are separate entries in the source; they are usually repeats but may differ in a detail not shown here. Equal entries are not always repeated. Records with an inconclusive call do not appear. A structure can be active in one record and inactive in another. Active and inactive are the calls of the source. Rule for the calls: active = hit-call score of the fitted dose curve at least 0.9, where 1 is the maximum; inconclusive = response in the unintended direction; inactive = score below 0.9.

The nature of assay [1]: ATG_XTT_Cytotoxicity: Cytotoxicity Assessment in the Attagene TRANS-FACTORIAL HepG2 Assay (AID 2283584).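 For AC50: XTT signal for cell number as viability in transfected HepG2 cells; cells exposed to compound for 24 h before reading; active means loss of viability signal versus DMSO baseline.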 In outline: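 HepG2 cells transiently transfected with GAL4-UAS multiple reporter units, dosed 24 h; cytotoxicity read by XTT as loss of signal versus DMSO baseline.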
The nature of assay [2]: TOX21_p53_BLA_p2_viability: Viability Assessment in the Tox21 HCT-116 p53 Agonism Beta-lactamase Assay, Phase 2 (AID 2283591).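 Note: actives lower the ATP signal meaning cytotoxicity.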 In short, it runs like this: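 HCT-116 p53-bla cells (4000/well) rested 5 h at 37C, then received compounds in DMSO (217-fold dilution) for 16 h at 37C, 5% CO2. After the CCF4 read, CellTiter-Glo was added; ATP luminescence was read after 30 min at room temperature.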

Assay [3] concerns the target Cellular tumor antigen p53 (Homo sapiens) (UniProt P04637). In words: TOX21_p53_BLA_p2_ratio: Tox21 HCT-116 p53 Agonism Beta-lactamase Assay, Ratio, Phase 2 (AID 2283592). In short, it runs like this:
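First, HCT116 reporter cells settle for 5 h at 37C. Next, DMSO compound solutions are pinned in (217-fold dilution) and left 16 h. Finally, CCF4-AM substrate is loaded 2 h at room temperature and the 460/530 nm ratio read.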

Assay [4] in a line: TOX21_p53_BLA_p3_viability: Viability Assessment in the Tox21 HCT-116 p53 Agonism Beta-lactamase Assay, Phase 3 (AID 2283593).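 Note: cells exposed to compound for 16 h before reading.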 In short, it runs like this:
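HCT-116 cells (4000/well) rested 5 h at 37C, then got DMSO compounds by pin tool (217-fold dilution) for 16 h at 37C, 5% CO2. After the bla read, CellTiter-Glo was added and luminescence read at 30 min, room temperature.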

For assay [5], the target named is Cellular tumor antigen p53 (Homo sapiens) (UniProt P04637). The assay is described as follows: TOX21_p53_BLA_p3_ratio: Tox21 HCT-116 p53 Agonism Beta-lactamase Assay, Ratio, Phase 3 (AID 2283596). In outline: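 Cells were seeded at 4000/well, rested 5 h at 37C, then dosed with DMSO compound solutions (217-fold dilution) for 16 h. CCF4-AM substrate was loaded for 2 h at room temperature, and the 460/530 nm emission ratio was fitted for gain of signal versus DMSO.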

For assay [6] the target is unchanged. In words: TOX21_p53_BLA_p5_ratio: Tox21 HCT-116 p53 Agonism Beta-lactamase Assay, Ratio, Phase 5 (AID 2283599). In short, it runs like this: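 HCT-116 cells carrying a p53-inducible beta-lactamase reporter were seeded at 4000 cells/well and dosed after 5 h with compound in DMSO (217-fold dilution). After 16 h at 37C, CCF4-AM substrate was added for 2 h, and the 460/530 nm emission ratio was scored as gain-of-signal versus DMSO.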

Assay [7] can be described thus: TOX21_p53_BLA_p5_viability: Viability Assessment in the Tox21 HCT-116 p53 Agonism Beta-lactamase Assay, Phase 5 (AID 2283600). In short, it runs like this:
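Decreased CellTiter-Glo luminescence denotes lost viability. Exposure: 16 h at 37C, 5% CO2, with compounds from DMSO stocks diluted 217-fold in wells of 4000 cells.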

For assay [8], the target named is Cellular tumor antigen p53 (Homo sapiens) (UniProt P04637). The assay is described as follows: TOX21_p53_BLA_p4_ratio: Tox21 HCT-116 p53 Agonism Beta-lactamase Assay, Ratio, Phase 4 (AID 2283601). In outline: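 HCT116 cells carrying an inducible beta-lactamase reporter were plated at 4000 cells/well, rested 5 h, then exposed to compounds in DMSO (217-fold dilution) for 16 h at 37C. CCF4-AM substrate was loaded 2 h at room temperature; 460/530 nm emission ratio scored gain-of-signal versus DMSO.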

Assay [9] in a line: TOX21_p53_BLA_p4_viability: Viability Assessment in the Tox21 HCT-116 p53 Agonism Beta-lactamase Assay, Phase 4 (AID 2283597).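 Note: hits lower the luminescence signal meaning cytotoxicity.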 In short, it runs like this:
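4000 HCT116 cells per well; 5 h attachment; compounds from DMSO, 217-fold dilution; 16 h at 37C. Then CCF4-AM, 2 h RT, followed by CellTiter-Glo, 30 min RT, luminescence. Decrease = cytotoxicity.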

Sequence of Cellular tumor antigen p53 (Homo sapiens) (P04637 whole entry, looked up): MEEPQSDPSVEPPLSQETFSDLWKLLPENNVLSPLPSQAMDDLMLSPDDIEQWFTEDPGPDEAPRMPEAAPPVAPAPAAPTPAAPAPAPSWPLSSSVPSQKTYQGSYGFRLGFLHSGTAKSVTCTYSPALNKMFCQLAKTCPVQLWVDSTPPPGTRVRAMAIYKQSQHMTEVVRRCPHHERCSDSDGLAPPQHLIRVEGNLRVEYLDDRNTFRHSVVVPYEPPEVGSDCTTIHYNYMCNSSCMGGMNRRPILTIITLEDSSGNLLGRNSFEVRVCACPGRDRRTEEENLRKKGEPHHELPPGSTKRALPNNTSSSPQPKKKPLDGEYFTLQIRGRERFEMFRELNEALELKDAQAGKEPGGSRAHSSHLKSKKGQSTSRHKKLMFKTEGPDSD

For the compound `O=c1cc(-c2ccccc2)oc2ccc3ccccc3c12`, the outcome in assay [1], in assay [2], in [3], in assay [4], in [5] and in assay [6] was inactive. The call in [7] and in assay [8] was inactive.
Take `O=C(Nc1ccc(Cl)c(Cl)c1)c1cc(Cl)cc(Cl)c1O`: the AC50 in assay [1] was 43.1 µM (active); in [2], 558 nM (active); in assay [3] it was 0.354 µM (active); in assay [4] it was 989 nM (active); in assay [5], 434 nM (active); in [9], 0.671 µM (active). Also, the concentration at half-maximal activity (AC50) was 1.45 µM (active) in [6] and 2.77 µM (active) in assay [8]. The compound was classed as inactive in assay [7].
As for `CCCCCCc1ccc(N)cc1`, the call in [1], in [2], in assay [3], in [4], in assay [5] and in [9] was inactive. Also, the outcome in [6], in [7] and in assay [8] was inactive.
Take `O=S(=O)(O)c1ccc2cc(O)ccc2c1`: the compound was called inactive in assay [1], in assay [2], in assay [3], in assay [4], in assay [5] and in assay [6]. The result in assay [7] and in assay [8] was inactive.
For `CC(C)(C)C1CCCCC1O` (stereo not given), the compound was classed as inactive in [1], in [2], in assay [3], in assay [4], in [6] and in assay [8].
`Nc1ccc(O)c(C(=O)O)c1`: the result in assay [1], in assay [2], in assay [3], in assay [4], in assay [5] and in [9] was inactive. The outcome in assay [6] and in [7] was inactive. The half-maximal activity concentration (AC50) in [6] was 71.9 µM (active).
As to `COc1cc([N+](=O)[O-])ccc1N`, the compound was called inactive in assay [1], in assay [2], in [3] and in assay [4].
With `COc1ccccc1NC(=O)c1cc2ccccc2cc1O`, the outcome in assay [1], in assay [2], in assay [4], in assay [5], in assay [9] and in assay [6] was inactive. In assay [7], the compound was called inactive. For the same compound, the AC50 in [3] was 14 µM (active); in [8] it was 36.1 µM (active).
`CC(O)COc1ccccc1` (stereo not given): the result in [1], in assay [2], in assay [3], in [4], in assay [5] and in [6] was inactive. Moreover, the compound was classed as inactive in [7] and in assay [8].
`CNNCc1ccc(C(=O)NC(C)C)cc1`: the outcome in [1], in [2], in assay [3], in [4], in [5] and in assay [6] was inactive. Further, the compound was classed as inactive in assay [7] and in assay [8].
Turning to `CCCCCCCCCC=CCC1CC(=O)OC1=O` (stereo not given), the outcome in assay [1], in [2], in [3], in assay [4], in [5] and in assay [6] was inactive. Moreover, the compound was called inactive in assay [7] and in assay [8].
Turning to `CCCCCCCCCCCCCC[n+]1ccccc1`, the half-maximal activity concentration (AC50) in [1] was 28.3 µM (active); in assay [3], 4.85 µM (active); in assay [5], 14100 nM (active); in assay [8] it was 21.6 µM (active). In addition, the compound was classed as inactive in assay [2], in [4], in assay [6] and in assay [7].
Take `CCC1CO1` (stereo not given): the compound was called inactive in [1], in assay [3], in assay [7] and in [8].
With `CCC(=O)O`, the call in [1], in [3], in assay [5], in assay [6] and in assay [8] was inactive.
Turning to `CC(C)(O)C(=O)c1ccccc1`, the compound was called inactive in assay [1], in [2], in [3], in assay [4] and in [7].
Regarding `CC(C)C=O`, the result in assay [1], in [2], in assay [4], in [9], in assay [6] and in assay [7] was inactive. The result in assay [8] was inactive.
`Cc1ccc(C)c(S(=O)(=O)O)c1`: the call in assay [1], in assay [2], in [3], in [5], in [9] and in [7] was inactive. Also, the result in [8] was inactive.
In the case of `COC(=O)CC(C(C)=O)C(=O)OC` (stereo not given), the result in assay [1], in assay [2], in assay [4], in assay [5], in [6] and in assay [7] was inactive. Also, in assay [8], the result was inactive.
On to `O=C(O)C(=O)O`, for which the result in assay [1], in assay [3], in assay [5], in assay [6] and in assay [8] was inactive.
On to `c1ccc(CNc2ncnc3c2ncn3C2CCCCO2)cc1` (stereo not given), for which the compound was called inactive in [1], in assay [2], in assay [4], in assay [9] and in assay [7].
With `CCOC(C)=O`, the result in [3], in assay [4], in assay [5], in [6], in [7] and in assay [8] was inactive.
`Cc1cc(C(C)(C)C)c(O)c(C(C)(C)C)c1`: the outcome in assay [2], in assay [3], in assay [4], in assay [5], in [9] and in assay [6] was inactive. Moreover, the outcome in [7] and in [8] was inactive.
For the compound `CCN(CC)CC`, the compound was called inactive in assay [1], in assay [2], in assay [4], in assay [6], in [7] and in assay [8].
Turning to `Cc1ccc(C(=O)c2ccccc2)cc1`, the call in [1], in assay [3], in assay [5], in assay [6] and in assay [8] was inactive.
Regarding `CCCCCCCCCCCCCCCC(=O)OC`, the outcome in [1], in [2] and in assay [9] was inactive.
Consider `CCCCCCCCCCCCOC(=O)c1cc(O)c(O)c(O)c1`, for which the AC50 in assay [2] is 21.7 µM (active) and 28.2 µM (active); in assay [3], 24.7 µM (active) and 32.4 µM (active); in assay [4], 49.2 µM (active) and 77.1 µM (active); in assay [5] it was 57.6 µM (active) and 81.5 µM (active); in assay [6] it was 48.3 µM (active) and 77 µM (active); in assay [7], 41.2 µM (active) and 78.9 µM (active). The AC50 in [8] was 53 µM (active) and 36.9 µM (active).
Consider `CCCCCCCCC1CCC(=O)O1` (stereo not given), for which the call in [1], in [2], in [5], in assay [6], in assay [7] and in assay [8] was inactive.

For the origin of these results see PubChem BioAssay (EPA / NIEHS).
